Drawing on ChEMBL document CHEMBL1961873, “Compounds: GSK PKIS; Assays: Nanosyn kinase panel” (2012), this text covers inhibition for one compound.

Assay [1] addresses Sphingosine kinase 1 (Homo sapiens) (UniProt Q9NYA1). The note with it: at 1 µM.
The target of assay [2] is T1, Sphingosine kinase 2 (Homo sapiens) (UniProt Q9NRA0).
T1 sequence (whole entry): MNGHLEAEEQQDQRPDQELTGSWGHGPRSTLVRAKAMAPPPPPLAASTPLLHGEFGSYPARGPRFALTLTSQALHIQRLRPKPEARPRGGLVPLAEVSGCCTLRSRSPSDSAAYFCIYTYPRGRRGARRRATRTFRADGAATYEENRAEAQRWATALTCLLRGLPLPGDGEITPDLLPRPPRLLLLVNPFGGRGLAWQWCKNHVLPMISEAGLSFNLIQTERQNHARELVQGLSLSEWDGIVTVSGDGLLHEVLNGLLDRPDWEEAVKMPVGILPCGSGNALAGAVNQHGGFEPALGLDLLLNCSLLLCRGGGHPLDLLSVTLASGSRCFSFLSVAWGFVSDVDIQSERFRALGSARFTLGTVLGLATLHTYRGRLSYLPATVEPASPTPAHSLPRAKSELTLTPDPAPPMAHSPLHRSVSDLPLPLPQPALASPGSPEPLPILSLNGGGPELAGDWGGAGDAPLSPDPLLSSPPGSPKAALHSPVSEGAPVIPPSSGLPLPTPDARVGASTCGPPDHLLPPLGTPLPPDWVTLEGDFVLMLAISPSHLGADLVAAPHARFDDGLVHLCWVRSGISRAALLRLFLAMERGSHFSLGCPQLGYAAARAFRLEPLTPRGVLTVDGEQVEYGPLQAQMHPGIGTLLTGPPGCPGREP
The following applies: at 0.1 µM.

The target of assay [3] is T1, Sphingosine kinase 2 (Homo sapiens). The following applies: at 1 µM.
The target in assay [4] is Casein kinase II subunit alpha (Homo sapiens) (UniProt P68400). The note with it: at 0.1 µM.
Assay [5] shares this target. The note with it: at 1 µM.
Assay [6] has as its target T2, Inhibitor of nuclear factor kappa-B kinase subunit alpha (Homo sapiens) (UniProt O15111).
T2 sequence (whole entry): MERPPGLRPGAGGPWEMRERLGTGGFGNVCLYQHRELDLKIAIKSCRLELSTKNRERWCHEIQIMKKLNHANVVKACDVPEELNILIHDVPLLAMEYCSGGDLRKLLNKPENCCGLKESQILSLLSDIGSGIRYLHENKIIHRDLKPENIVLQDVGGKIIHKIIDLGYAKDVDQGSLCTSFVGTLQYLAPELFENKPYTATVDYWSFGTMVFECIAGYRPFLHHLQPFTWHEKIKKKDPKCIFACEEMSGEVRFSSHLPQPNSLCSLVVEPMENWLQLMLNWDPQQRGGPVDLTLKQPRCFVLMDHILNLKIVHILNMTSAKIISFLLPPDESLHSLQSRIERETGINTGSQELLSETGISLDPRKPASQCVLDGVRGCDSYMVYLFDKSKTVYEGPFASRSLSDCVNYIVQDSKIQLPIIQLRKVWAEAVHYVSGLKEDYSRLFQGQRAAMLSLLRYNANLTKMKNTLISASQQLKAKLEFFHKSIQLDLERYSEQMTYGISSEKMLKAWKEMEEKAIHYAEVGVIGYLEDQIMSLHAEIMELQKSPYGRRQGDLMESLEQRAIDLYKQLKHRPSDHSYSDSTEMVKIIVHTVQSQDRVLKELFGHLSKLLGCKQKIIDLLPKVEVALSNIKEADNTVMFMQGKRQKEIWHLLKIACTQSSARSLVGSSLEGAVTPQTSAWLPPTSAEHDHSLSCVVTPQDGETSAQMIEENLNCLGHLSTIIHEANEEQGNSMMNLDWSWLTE
The note with it: at 0.1 µM.

In assay [7] the target is T2, Inhibitor of nuclear factor kappa-B kinase subunit alpha (Homo sapiens). The following applies: at 1 µM.
Assay [8] addresses T3, Inhibitor of nuclear factor kappa-B kinase subunit beta (Homo sapiens) (UniProt O14920).
T3 sequence (whole entry): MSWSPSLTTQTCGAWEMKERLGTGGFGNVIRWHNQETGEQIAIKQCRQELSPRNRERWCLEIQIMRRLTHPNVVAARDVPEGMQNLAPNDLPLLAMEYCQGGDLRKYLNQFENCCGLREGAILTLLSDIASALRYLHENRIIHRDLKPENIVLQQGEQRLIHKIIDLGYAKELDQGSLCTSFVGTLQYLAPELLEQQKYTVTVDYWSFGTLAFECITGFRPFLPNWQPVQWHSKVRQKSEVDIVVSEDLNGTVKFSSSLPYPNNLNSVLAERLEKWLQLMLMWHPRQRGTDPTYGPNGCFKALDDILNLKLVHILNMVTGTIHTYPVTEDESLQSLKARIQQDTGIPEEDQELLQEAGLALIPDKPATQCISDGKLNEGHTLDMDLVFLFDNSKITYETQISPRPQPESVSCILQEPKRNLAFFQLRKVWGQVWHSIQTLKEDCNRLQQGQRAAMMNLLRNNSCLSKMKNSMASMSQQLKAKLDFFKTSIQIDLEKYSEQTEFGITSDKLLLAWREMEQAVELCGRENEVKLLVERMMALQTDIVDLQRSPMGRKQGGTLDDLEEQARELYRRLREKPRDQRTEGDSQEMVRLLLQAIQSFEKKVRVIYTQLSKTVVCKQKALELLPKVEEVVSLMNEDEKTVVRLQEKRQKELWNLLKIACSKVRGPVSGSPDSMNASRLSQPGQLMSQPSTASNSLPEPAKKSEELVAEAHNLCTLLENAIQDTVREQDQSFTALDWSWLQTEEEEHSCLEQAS
The following applies: at 0.1 µM.

The target in assay [9] is T3, Inhibitor of nuclear factor kappa-B kinase subunit beta (Homo sapiens). The following applies: at 1 µM.
Assay [10] deals with T4, Inhibitor of nuclear factor kappa-B kinase subunit epsilon (Homo sapiens) (UniProt Q14164).
T4 sequence (whole entry): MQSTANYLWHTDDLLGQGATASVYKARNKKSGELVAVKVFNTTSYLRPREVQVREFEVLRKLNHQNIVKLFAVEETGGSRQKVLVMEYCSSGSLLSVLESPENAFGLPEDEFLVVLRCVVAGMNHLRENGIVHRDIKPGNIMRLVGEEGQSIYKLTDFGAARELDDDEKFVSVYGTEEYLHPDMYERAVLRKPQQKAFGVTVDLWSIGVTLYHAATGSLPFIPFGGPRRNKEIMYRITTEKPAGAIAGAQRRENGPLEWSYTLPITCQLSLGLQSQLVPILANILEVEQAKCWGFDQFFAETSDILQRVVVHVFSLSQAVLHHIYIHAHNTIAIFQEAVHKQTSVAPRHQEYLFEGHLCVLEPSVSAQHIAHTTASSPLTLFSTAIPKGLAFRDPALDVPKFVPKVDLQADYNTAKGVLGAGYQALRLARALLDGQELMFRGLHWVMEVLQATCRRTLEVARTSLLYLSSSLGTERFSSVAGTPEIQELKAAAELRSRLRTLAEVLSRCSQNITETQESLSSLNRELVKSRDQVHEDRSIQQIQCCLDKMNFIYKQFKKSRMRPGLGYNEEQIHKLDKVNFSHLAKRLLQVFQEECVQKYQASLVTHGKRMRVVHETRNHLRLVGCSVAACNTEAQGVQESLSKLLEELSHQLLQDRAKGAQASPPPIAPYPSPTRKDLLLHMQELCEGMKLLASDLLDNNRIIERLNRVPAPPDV
The note with it: at 0.1 µM.

Assay [11] has as its target T4, Inhibitor of nuclear factor kappa-B kinase subunit epsilon (Homo sapiens). The following applies: at 1 µM.
Assay [12] deals with T5, Serine/threonine-protein kinase Nek1 (Homo sapiens) (UniProt Q96PY6).
T5 sequence (whole entry): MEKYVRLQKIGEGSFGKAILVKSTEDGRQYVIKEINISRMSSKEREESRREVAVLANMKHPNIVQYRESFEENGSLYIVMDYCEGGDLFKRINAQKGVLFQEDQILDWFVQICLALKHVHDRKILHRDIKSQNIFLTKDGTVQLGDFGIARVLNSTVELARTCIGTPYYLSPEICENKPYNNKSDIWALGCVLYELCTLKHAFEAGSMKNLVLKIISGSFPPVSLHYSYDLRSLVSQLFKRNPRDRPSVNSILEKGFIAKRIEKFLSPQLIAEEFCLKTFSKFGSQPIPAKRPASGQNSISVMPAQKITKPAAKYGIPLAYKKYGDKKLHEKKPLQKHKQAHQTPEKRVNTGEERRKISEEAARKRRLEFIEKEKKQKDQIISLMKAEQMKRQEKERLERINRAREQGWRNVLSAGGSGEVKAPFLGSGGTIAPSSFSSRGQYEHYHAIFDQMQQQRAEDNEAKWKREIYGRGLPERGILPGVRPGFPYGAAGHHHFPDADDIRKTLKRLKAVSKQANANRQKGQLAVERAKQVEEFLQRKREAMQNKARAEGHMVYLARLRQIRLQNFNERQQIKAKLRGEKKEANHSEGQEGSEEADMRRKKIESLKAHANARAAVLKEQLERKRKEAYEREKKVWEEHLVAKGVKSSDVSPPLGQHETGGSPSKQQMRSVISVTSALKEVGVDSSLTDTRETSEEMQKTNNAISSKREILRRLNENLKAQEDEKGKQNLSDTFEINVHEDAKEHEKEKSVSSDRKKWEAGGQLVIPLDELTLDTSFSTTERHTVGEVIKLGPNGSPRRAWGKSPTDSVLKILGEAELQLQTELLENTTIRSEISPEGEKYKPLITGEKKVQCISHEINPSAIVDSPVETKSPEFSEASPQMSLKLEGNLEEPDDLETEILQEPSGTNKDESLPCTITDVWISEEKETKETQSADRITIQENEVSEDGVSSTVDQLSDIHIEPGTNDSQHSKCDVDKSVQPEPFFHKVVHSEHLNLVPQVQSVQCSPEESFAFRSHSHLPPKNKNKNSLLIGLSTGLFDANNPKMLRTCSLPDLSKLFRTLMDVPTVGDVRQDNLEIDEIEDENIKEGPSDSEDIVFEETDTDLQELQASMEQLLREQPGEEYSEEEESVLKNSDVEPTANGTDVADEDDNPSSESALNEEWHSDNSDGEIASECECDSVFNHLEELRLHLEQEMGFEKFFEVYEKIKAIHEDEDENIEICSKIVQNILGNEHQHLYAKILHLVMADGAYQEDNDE
The note with it: at 0.1 µM.

Assay [13] concerns the target T5, Serine/threonine-protein kinase Nek1 (Homo sapiens). The following applies: at 1 µM.
Assay [14] deals with T6, Serine/threonine-protein kinase Nek2 (Homo sapiens) (UniProt P51955).
T6 sequence (whole entry): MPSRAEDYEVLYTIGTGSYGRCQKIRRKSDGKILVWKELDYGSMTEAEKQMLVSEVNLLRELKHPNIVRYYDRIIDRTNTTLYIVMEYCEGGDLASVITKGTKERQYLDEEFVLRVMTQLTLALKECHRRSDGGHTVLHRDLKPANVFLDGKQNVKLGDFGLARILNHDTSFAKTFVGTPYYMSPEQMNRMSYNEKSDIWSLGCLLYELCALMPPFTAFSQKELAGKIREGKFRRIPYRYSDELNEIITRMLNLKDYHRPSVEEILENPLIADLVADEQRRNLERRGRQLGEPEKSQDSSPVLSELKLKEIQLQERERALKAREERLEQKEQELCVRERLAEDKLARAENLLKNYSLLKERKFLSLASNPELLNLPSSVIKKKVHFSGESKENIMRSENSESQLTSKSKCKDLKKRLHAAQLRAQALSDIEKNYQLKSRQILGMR
The note with it: at 0.1 µM.

Assay [15] concerns the target T6, Serine/threonine-protein kinase Nek2 (Homo sapiens). The following applies: at 1 µM.
In assay [16] the target is Serine/threonine-protein kinase Nek6 (Homo sapiens) (UniProt Q9HC98). The note with it: at 0.1 µM.
The target is the same in assay [17]. The following applies: at 1 µM.
In assay [18] the target is Serine/threonine-protein kinase Nek7 (Homo sapiens) (UniProt Q8TDX7). The following applies: at 0.1 µM.
Assay [19] shares this target. The note with it: at 1 µM.
Assay [20] deals with T7, Serine/threonine-protein kinase Nek9 (Homo sapiens) (UniProt Q8TD19).
T7 sequence (whole entry): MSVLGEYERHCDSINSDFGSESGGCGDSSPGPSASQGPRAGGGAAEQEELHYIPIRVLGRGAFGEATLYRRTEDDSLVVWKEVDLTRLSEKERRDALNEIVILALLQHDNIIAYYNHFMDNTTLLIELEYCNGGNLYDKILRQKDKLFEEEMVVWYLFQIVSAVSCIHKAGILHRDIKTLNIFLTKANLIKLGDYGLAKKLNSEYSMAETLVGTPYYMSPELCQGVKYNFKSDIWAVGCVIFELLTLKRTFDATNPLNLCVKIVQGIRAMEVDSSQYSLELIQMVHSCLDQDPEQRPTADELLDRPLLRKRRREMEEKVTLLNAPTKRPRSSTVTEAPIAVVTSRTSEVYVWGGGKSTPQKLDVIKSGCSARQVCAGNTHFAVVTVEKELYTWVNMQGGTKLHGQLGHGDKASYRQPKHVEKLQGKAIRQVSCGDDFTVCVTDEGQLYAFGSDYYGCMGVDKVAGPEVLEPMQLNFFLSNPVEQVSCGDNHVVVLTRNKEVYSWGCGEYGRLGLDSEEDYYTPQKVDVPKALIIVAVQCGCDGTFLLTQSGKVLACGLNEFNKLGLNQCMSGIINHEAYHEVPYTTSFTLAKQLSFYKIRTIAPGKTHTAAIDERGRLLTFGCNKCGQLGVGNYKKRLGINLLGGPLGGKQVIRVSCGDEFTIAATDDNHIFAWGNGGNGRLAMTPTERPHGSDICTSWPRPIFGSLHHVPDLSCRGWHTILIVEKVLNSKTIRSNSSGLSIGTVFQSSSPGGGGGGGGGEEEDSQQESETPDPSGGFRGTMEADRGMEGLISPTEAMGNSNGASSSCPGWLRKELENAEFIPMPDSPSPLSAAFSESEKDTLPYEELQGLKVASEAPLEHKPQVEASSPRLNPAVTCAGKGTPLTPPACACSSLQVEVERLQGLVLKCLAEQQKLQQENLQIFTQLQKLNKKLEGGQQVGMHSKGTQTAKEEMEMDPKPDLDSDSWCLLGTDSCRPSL
The following applies: at 0.1 µM.

Sequence of Casein kinase II subunit alpha (Homo sapiens) (P68400 whole entry, looked up): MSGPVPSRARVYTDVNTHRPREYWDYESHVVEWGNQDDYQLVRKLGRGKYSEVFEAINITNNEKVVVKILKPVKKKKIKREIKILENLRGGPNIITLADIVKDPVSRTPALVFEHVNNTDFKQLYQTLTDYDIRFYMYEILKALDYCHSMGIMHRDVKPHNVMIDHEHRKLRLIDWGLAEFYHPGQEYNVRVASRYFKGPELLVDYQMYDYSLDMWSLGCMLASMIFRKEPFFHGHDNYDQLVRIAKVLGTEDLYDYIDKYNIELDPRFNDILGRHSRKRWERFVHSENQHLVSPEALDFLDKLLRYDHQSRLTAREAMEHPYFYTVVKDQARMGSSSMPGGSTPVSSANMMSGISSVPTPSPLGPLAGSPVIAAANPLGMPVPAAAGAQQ
Sequence of Serine/threonine-protein kinase Nek6 (Homo sapiens) (Q9HC98 whole entry): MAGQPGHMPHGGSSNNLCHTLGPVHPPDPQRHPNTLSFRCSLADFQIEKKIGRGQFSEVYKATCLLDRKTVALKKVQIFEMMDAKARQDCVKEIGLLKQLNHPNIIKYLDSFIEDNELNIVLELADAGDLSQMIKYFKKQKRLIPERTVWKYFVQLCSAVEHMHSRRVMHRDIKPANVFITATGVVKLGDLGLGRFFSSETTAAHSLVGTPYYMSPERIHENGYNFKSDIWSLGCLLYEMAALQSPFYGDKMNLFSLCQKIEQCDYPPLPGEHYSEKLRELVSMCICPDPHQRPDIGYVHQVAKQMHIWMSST
Sequence of Serine/threonine-protein kinase Nek7 (Homo sapiens) (Q8TDX7 whole entry, looked up): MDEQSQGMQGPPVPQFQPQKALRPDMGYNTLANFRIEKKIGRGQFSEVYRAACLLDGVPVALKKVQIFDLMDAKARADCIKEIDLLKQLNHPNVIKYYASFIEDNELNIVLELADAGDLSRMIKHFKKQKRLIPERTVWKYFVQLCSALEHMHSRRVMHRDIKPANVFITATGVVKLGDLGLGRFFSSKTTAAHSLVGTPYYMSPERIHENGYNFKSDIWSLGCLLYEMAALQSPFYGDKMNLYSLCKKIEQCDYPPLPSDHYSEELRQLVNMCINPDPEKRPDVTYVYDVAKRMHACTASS
Sequence of Sphingosine kinase 1 (Homo sapiens) (Q9NYA1 whole entry): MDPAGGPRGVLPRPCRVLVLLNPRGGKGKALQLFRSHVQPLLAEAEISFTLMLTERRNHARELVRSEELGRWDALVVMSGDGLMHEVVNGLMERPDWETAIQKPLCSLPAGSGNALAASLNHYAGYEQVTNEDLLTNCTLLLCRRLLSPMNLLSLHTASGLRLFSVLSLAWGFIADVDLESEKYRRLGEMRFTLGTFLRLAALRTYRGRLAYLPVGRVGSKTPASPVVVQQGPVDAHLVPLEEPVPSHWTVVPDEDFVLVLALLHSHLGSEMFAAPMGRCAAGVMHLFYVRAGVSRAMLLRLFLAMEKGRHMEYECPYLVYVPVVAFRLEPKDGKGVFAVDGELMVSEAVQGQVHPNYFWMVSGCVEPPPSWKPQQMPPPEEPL

For `Cc1ccc(NC(=O)c2ccoc2)cc1-c1ccc(C(=O)NCC2CC2)cc1`, the inhibition – broadly, the drop in the measured response relative to a control, in per cent – in [1] is -2.32%; in [2], 0.42%; in assay [3], -0.05%; in assay [4], 2.64%; in [5] it was 1.38%; in assay [6], 0.11%. Moreover, the inhibition was found to be 7.23% in [7]; 3.9% in [8]; 3.86% in assay [9]; 3.64% in [10]; 2.47% in assay [11]; 1.2% in assay [12]. Moreover, the inhibition in assay [13] worked out at 0.36%; in [14], 3.49%; in assay [15] it was 3.48%; in assay [16], 2.49%; in [17] it was 0.14%; in assay [18], 0.66%. In addition, the inhibition in assay [19] is 1.16%; in assay [20], 5.95%.
